# Test results from the supplement of paper PMC3724861.
# Many of the other results were omitted from the sample, so hits are more common in it than they were. The true hit rate is not given.
# Tested on: T1, Caupolican (Caup) homeodomain DNA-binding domain
# T1 sequence: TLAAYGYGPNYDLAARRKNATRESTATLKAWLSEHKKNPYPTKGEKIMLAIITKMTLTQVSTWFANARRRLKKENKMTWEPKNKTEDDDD
# Experiment: PBM E-score (8-mer, recovered from the published 9-mer minima) (E-score (dimensionless, -0.5 to 0.5)); Drosophila protein; higher = stronger relative binding preference, active = 0.31 or more
# Summary of the method: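 Caup's homeodomain DNA-binding domain (residues 214-303) was produced by in vitro transcription and translation and applied at 100 nM to custom-designed protein binding microarrays. Each value is an enrichment score giving relative binding preference for a short DNA word; higher means stronger. Published 9-mer scores were the minimum of their two constituent 8-mer scores, and the 8-mer values were recovered from those minima. A cutoff of 0.31 marks candidate binding sequences.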
row,Sequence,PBM E-score
1,ACGTGGTA,0.132 (inactive)
2,CGGATGGC,-0.0761 (inactive)
3,CTCCAACC,-0.171 (inactive)
4,GCTCCACC,-0.174 (inactive)
5,GTCAACCA,0.0944 (inactive)
6,CTTGTTAA,0.327 (active)
7,GACGTGTA,0.344 (active)
8,CGCTAATC,-0.0282 (inactive)
9,ATCTCTGG,-0.00282 (inactive)
10,GGACAACA,0.336 (active)
11,AAAATGTC,0.217 (inactive)
12,CCAACACA,0.17 (inactive)
13,ATGACAAT,0.274 (inactive)
14,CGAACAAA,0.157 (inactive)
15,CCCGAATC,-0.201 (inactive)
16,ACATATAA,0.35 (active)
17,GATCTAGA,-0.0194 (inactive)
18,AGCATGGG,-0.0663 (inactive)
19,CAACCGTA,0.0275 (inactive)
20,GAATGTAC,0.165 (inactive)
21,ACTTACAC,0.245 (inactive)
22,AAGAGACA,0.124 (inactive)

row,Sequence,PBM E-score
1,CTGGTACA,0.319 (active)
2,AGGACATG,0.38 (active)
3,AGATTAGG,0.00061 (inactive)
4,GAGCATGA,0.0786 (inactive)
5,CTATTTTC,0.101 (inactive)
6,ACAACATA,0.411 (active)
7,AGGTACAT,0.389 (active)
8,TACATTCA,0.232 (inactive)
9,ATGGCCCC,-0.175 (inactive)
10,AGCGACAC,0.188 (inactive)
11,AGTTACAA,0.295 (inactive)
12,CAAATGTA,0.294 (inactive)
13,GATCTACA,0.145 (inactive)
14,ACATCACG,0.217 (inactive)
15,CATGTTTA,0.399 (active)
16,CCACAACA,0.142 (inactive)
17,CGGTGTTA,0.179 (inactive)
18,ATCACATA,0.239 (inactive)
19,GTATGTCA,0.345 (active)
20,CACATGGC,-0.0837 (inactive)
21,TGAGCAAA,0.0543 (inactive)
22,AAACATCC,0.258 (inactive)

row,Sequence,PBM E-score
1,GCTACATA,0.248 (inactive)
2,TAACACCA,0.247 (inactive)
3,ATATGATC,0.134 (inactive)
4,AGCGAGGG,-0.182 (inactive)
5,CGATGCTC,-0.13 (inactive)
6,CCGTGTTA,0.321 (active)
7,ATGTAGCC,0.145 (inactive)
8,AGACCGGG,-0.179 (inactive)
9,AGATGTAT,0.29 (inactive)
10,ATTGTATC,0.215 (inactive)
11,GGATGTCA,0.311 (active)
12,ATAACAGG,0.155 (inactive)
13,GCTTGTCA,0.352 (active)
14,TAAGGGGA,-0.0541 (inactive)
15,AGATATTG,0.0643 (inactive)
16,ATGTCGAG,0.274 (inactive)
17,AATGTCTA,0.242 (inactive)
18,GATGTACA,0.404 (active)
19,GCGCCGAC,-0.199 (inactive)
20,ATGAGTTC,0.0362 (inactive)
